# Laboratory results: PubChem BioAssay AID1347076 (National Center for Advancing Translational Sciences (NCATS), 2019)
# About 13,000 (3.2%) of roughly 400,000 compounds were called active. Another 18% or so got no clear call; they are omitted. The sample as a whole holds a higher share of actives than the screen did. A number with no mark means an inactive call. The call rests on the fitted dose curve; in most records, active means well fitted cell-killing curve with a large enough effect; inconclusive means small, poorly fitted or top-dose-only effect, or effect the other way; inactive means flat fitted curve, though single readings scatter.
# Experiment: qHTS assay for MDR1-selective chemotherapeutics: Primary screen using the drug-selected MDR subline cells KB-V1; further: nearly all actives have a fitted effect of over 60% in size
# Settings: KB-V1 MDR cells viability, CellTiter-Glo, 72 h; series mostly up to 46.1 µM; activity change, negative = cytotoxicity: at the top concentration
# Procedure, shortened: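 In this primary screen, KB-V1 cells overexpressing P-gp are incubated with library compounds (lowest to highest concentration) for 72 h at 37 degrees C before a luminescent ATP viability read.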
# On the % scale 0 is the no-effect control and ±100 the full control effect; potency means the concentration at half of the fitted maximal effect.
SMILES,"activity change, negative = cytotoxicity [%]",Potency
COc1cc(C(=O)N(Cc2ccc(N(C)C)cc2)C2CCS(=O)(=O)C2)cc(OC)c1OC (configuration not stated),11.3,
O=C1CCc2cc(S(=O)(=O)Nc3cccc(Oc4ccccc4)c3)ccc2N1,0,
Cc1cc(=O)[nH]c(SCC(=O)Nc2ccc(Br)cc2)n1,11.3,
CCc1ccc(NC(=O)CSc2nc3ccccc3c(=O)n2CCN2CCOCC2)cc1,,8.2 µM (active)
CCc1nc2ccc(C(=O)Nc3cccc(OC)c3)cn2c1N(CCC(C)C)CCN(C)C,3.09,
O=C(c1ccc(S(=O)(=O)N2CCCC2)cc1)N1CCN(c2ccccc2F)CC1,-7.58,
COc1ccc(-c2csc(-c3c(N)c(C(=O)c4ccc(OC)c(OC)c4)n4ccccc34)n2)cc1,10.1,
COc1ccc(-c2csc(N3CCN(Cc4ccc5c(c4)OCO5)CC3)n2)cc1,,13 µM (active)
COc1ccc(C(=O)N2CCCCC2c2cc(C(=O)Nc3ccc(F)c(Cl)c3)no2)cc1 (configuration not stated),-11.6,
O=C(CN1CCN(S(=O)(=O)c2ccc(F)cc2)CC1)NC1CC1,12.1,
O=C1c2ccccc2C(=O)N1CCCCCCN1C(=O)c2ccccc2C1=O,-1.54,
COc1ccccc1N1CCN(C(=O)C2CCN(S(=O)(=O)c3c(C)noc3/C=C/c3ccc(C)cc3)CC2)CC1,0,
CC1(C)OC(=O)C2=C(C[C@@H](C3CC3)O[C@H]2CCc2cccc(Cl)c2)O1,-17,
O=C(Nc1nnc(CCc2ccccc2)s1)C1CCCO1 (configuration not stated),21,
O=C(Cc1cccs1)Nc1cccc(-c2nc3ccccc3[nH]2)c1,,16.4 µM (active)
CCN(CC)C(=O)C1=C(C)N(Cc2ccc(F)cc2)C(=O)C(CC(=O)NC2CCCC2)C1 (configuration not stated),0,
COc1ccc(C(=O)NC(=S)NNC(=O)c2c(-c3ccccc3)noc2C)cc1,,6.51 µM (active)
CC1(C)Cc2cccc(OCC(=O)NCc3ccccc3)c2O1,-22.5,
CCCNC(=O)C1(C)CCN1C(=O)Cc1ccc(-c2ccccc2)cc1 (configuration not stated),-9.32,
O=C(NC1CCCCCC1)C1CCN(C(=O)c2ccc(Cl)cc2)CC1,,14.6 µM (active)
Brc1ccccc1/C=N/Nc1nc2ccccc2o1,16.2,
COc1ccc(NC(=O)CN2C(=O)CSc3ccc(S(=O)(=O)N4CCC(C)CC4)cc32)cc1,-1.13,
CCc1oc(-c2ccc(OC)cc2)c(C(=O)OCCCCCO)c1C(C)OCCO (configuration not stated),2.82,
N#Cc1ccc[n+](CC(=O)c2ccc(F)cc2)c1,0.435,
C[C@H](CO)N1C[C@H](C)[C@H](CN(C)C(=O)c2ccncc2)OCc2ccccc2-c2c(n(C)c3ccccc23)C1=O,0.888,

SMILES,"activity change, negative = cytotoxicity [%]",Potency
C=CCn1c(SCC(=O)NCc2ccccc2)nnc1-c1cc(Br)ccc1O,,11.6 µM (active)
C=CCn1c(SCC(=O)NCCCO)nc2sc3c(c2c1=O)CCC3,-0.705,
Cc1nn(-c2ccccc2)c(C)c1NC(=O)COc1ccc(Cl)cc1Cl,,2.31 µM (active)
CC1(C)CN(CCc2ccccc2)C(=O)[C@H]1CC(=O)Nc1ccc(Br)cc1,-1.58,
CCN(CC)CCN(C)C(c1ccnc2ccccc12)c1nnnn1-c1ccc2c(c1)OCCO2 (configuration not stated),-6.74,
COc1ccccc1-c1cc2nc(NCc3cccc(Cl)c3)ccn2n1,5.31,
Cc1ccccc1NC(=O)NNC(=O)OC(C)(C)C,15.7,
CCOC(=O)C1C(=O)NC(N2CCN(c3ccccc3)CC2)=NC1c1ccco1 (configuration not stated),6.85,
CN(Cc1ccccc1)C(=O)[C@@H]1CCCN1C(=O)[C@@H]1CCCN1C(=O)c1c(F)cccc1F,12.5,
CN(CC(=O)NCCc1ccccn1)S(=O)(=O)c1ccc(Cl)cc1,-26.4,
Cc1c(CN2CCC(C)CC2)c(=O)n(-c2ccccc2)n1C,-7.43,
COc1ccc(NC(=O)COC(=O)C2COc3ccccc3O2)cc1 (configuration not stated),18.6,
COc1cccc(NC(=O)CN(C)C(=O)/C=C/c2cn(-c3ccccc3)nc2-c2cccs2)c1,-25.7,
O=C1NC(c2ccncc2)Nc2sc3c(c21)CCCC3 (configuration not stated),,20.6 µM (active)
Cc1c(Cl)cccc1NC(=O)Nc1ccc(C(=O)N2CCCC2)cc1,,16.4 µM (active)
CCOC(=O)c1ccc(NC(=O)c2csc3c2CCCCC3)cc1,16.5,
O=C(NCc1cccnc1)c1cccnc1Sc1ccc(Cl)cc1,,18.4 µM (active)
Cc1c(CCO)sc[n+]1CC(=O)c1ccc2ccccc2c1,9.94,
Cn1nc(N)c2ncc(C(Cl)(Cl)Cl)nc21,16.9,
Cc1ccc(S(=O)(=O)CCC(=O)OCC(=O)N(C)C2CCS(=O)(=O)C2)cc1 (configuration not stated),-3.87,
CC(=O)c1ccc(-c2cnc3c(NC=O)cc(-c4cccc(NS(C)(=O)=O)c4)cn23)cc1,0.977,
COc1ccc(-c2csc(C(O)c3cccc(Cl)c3)n2)cn1 (configuration not stated),-5.18,
CCCCn1nnnc1C(c1ccccc1)N1CCN(c2ccccc2OC)CC1 (configuration not stated),-12.7,
COC(=O)C[C@H]1C[C@@H]2c3cc(NC(=O)Nc4ccccc4)ccc3O[C@@H]2[C@@H](CO)O1,12.4,
CNC(=O)NC(=O)C(OC(=O)c1cccc(S(=O)(=O)N2CCCCC2)c1)c1ccccc1 (configuration not stated),,23.1 µM (active)

SMILES,"activity change, negative = cytotoxicity [%]",Potency
O=C(CCCN1C(=O)c2cccc3cccc(c23)C1=O)N1CCN(Cc2ccc3c(c2)OCO3)CC1,4.42,
COc1ccc(NC(=O)CSc2nc3ncccc3[nH]2)c(OC)c1,-1.22,
COCCCNC(NC(=O)c1ccc(OC)cc1)C(Cl)(Cl)Cl (configuration not stated),-0.612,
CCN(CC)CCNC(=O)c1ccc(NC(=O)c2cc(-c3ccncc3)nc3ccccc23)cc1,-4.9,
N#Cc1ccc(OCC(=O)Nc2nc(-c3ccccn3)cs2)cc1,-0.182,
O=C(COC(=O)CCc1c[nH]c2ccccc12)Nc1cccc(Cl)c1,19.9,
COc1ccc(Cl)cc1NC(=O)CSc1nc2ccccc2c2nc(-c3ccccc3)nn12,2.49,
Cc1cccc(NC(=O)N(Cc2cc3cc(C)cc(C)c3[nH]c2=O)CC2COCCO2)c1 (configuration not stated),6.39,
COCCNC(=O)c1ccc(Cn2c(SCC(=O)NCC3CCCO3)nc3ccc(Br)cc3c2=O)cc1 (configuration not stated),19.5,
CCOC(=O)C1C(c2ccc(O)cc2)NC(=O)NC1(O)C(F)(F)F (configuration not stated),18,
CCCCN(CCCNC(=O)c1cc(Nc2ccccc2OC)nc2ccccc12)c1ccccc1,14.8,
CC1=C(C(=O)N2CCOCC2)CC(CC(=O)NCCCN(C)C)C(=O)N1Cc1ccc(C(C)(C)C)cc1 (configuration not stated),8.92,
CN(c1ccccc1)S(=O)(=O)c1ccc(C(=O)NCc2cccnc2)cc1,-8.64,
CCc1cccc(CC)c1N1C(=O)CC(Sc2ccccc2N)C1=O (configuration not stated),,6.51 µM (active)
CCOC(=O)c1ccc(NC(=O)C2CC(=O)NC(=Nc3ccc(C)c(C)c3)S2)cc1 (configuration not stated),0,
Cc1cccc(C(=O)OCC(=O)Nc2sccc2C(N)=O)c1C,1.57,
O=C(NC1CCCC1)C(c1ccc(Cl)cc1)N(C(=O)c1csnn1)C1CC1 (configuration not stated),-1.08,
CN1CCN(CCCCOc2cccc3ccccc23)CC1,-7.19,
CNC(=S)N/N=C/c1cn(Cc2ccc(C)cc2)c2ccccc12,,16.4 µM (active)
Cc1occc1C(=O)Nc1nnc(C2CCCCC2)s1,,16.4 µM (active)
O=S1(=O)N=C(Oc2cccc(Br)c2)c2ccccc21,5.35,
O=c1c(-c2cccc(Cl)c2)c[nH]n1-c1ccccc1,-8.43,
C(=C\c1ccccc1)/CSc1nnc(-c2cccnc2)n1Cc1ccco1,0,
CCCNC(=O)C1(C)CCN1C(=O)C1(c2ccccc2)CC1 (configuration not stated),-1.84,
CC(=O)N1c2ccc(S(=O)(=O)N3CCCC(C(=O)Nc4cccc(Cl)c4)C3)cc2CC1C (configuration not stated),-8.22,

SMILES,"activity change, negative = cytotoxicity [%]",Potency
CCOc1ccccc1Nc1nnc(SCC(=O)NCC2CCCO2)s1 (configuration not stated),-9.76,
CC(=O)NC(c1ccccc1)c1nc(-c2ccccc2C)cs1 (configuration not stated),5.09,
O=C(NCC1COc2ccccc2O1)C1(c2ccccc2)CCCC1 (configuration not stated),0,
COC(=O)[C@@]12C[C@@H](CC(=O)NCCCCc3ccccc3)C(=O)N(Cc3ccccc3)C1=CCC(C)(C)C2,,23.1 µM (active)
COC(=O)C[C@H]1C=C[C@H](NC(=O)c2ccc(F)cc2)[C@@H](CO)O1,-15,
O=C(CCNC(=O)c1ccccc1Cl)NCc1ccco1,17.2,
O=C(C1CCC1)N1CCN(c2ccccc2)CC1,3.49,
Cc1cccc(-n2c(N)c(C(=O)N3CCN(C)CC3)sc2=S)c1,-2.49,
CC1(C(=O)O)CCCN(C(=O)/C=C/c2ccccc2)C1 (configuration not stated),3.16,
CCN(c1ccccc1)S(=O)(=O)c1ccc(N)cc1,1.93,
Cc1ccc(-c2n[nH]c(=S)n2/N=C/c2cc3c(cc2[N+](=O)[O-])OCO3)cc1,,8.2 µM (active)
Oc1cccc(/C=N/Nc2ccc(Cl)nn2)c1O,-22.1,
O=C(NCCc1ccc(Cl)cc1)c1cccc(N2CCCC2=O)c1,-5.68,
COc1ccc(CC(N)c2csc(NC(=O)Cc3ccccc3)n2)cc1 (configuration not stated),2.07,
Cc1ccc(-c2nc(=N)sn2Cc2ccccc2)cc1,-15.3,
Cc1ccc(N2CCN(C(=S)Nc3cc(C)ccn3)CC2)cc1,0,
CCc1cccc(NC(=O)c2cnc(N3CCOCC3)c3ccccc23)c1,-2.64,
Cc1ccc2nc(-c3ccc(O)cc3)c(Nc3ccc4c(c3)OCO4)n2c1,12.8,
CC1(C(=O)Nc2cccnc2)Cc2c(-c3ccccc3)ccnc2O1 (configuration not stated),0.0523,
Nc1cc(=O)n(Cc2ccccc2)c(=O)n1Cc1ccccc1,,18.4 µM (active)
COc1cc(C(=O)N(Cc2ccc(C(C)C)cc2)C2CCS(=O)(=O)C2)cc(OC)c1OC (configuration not stated),-15.3,
COC(=O)c1ccc(C(=O)OC)c(NC(=S)N2CCCCC2)c1,-24.1,
